# Experimental data reported in the supplement of paper PMC12645437, “Orthogonal IMiD-Degron Pairs Induce Selective Protein Degradation in Cells” (ACS Chemical Biology, 2025).
# In all, about 8,300 sequences were measured (“log2 fold change of degron read counts, EGFP-low vs EGFP+ sorted cells (limma voom), compound-induced degradation”: median about -1.1, highest 2% from about 3.2 on). The entries come from a sample that favours the highest values as a whole.
# T1: CRBN, Q96SW2
# T1 chain: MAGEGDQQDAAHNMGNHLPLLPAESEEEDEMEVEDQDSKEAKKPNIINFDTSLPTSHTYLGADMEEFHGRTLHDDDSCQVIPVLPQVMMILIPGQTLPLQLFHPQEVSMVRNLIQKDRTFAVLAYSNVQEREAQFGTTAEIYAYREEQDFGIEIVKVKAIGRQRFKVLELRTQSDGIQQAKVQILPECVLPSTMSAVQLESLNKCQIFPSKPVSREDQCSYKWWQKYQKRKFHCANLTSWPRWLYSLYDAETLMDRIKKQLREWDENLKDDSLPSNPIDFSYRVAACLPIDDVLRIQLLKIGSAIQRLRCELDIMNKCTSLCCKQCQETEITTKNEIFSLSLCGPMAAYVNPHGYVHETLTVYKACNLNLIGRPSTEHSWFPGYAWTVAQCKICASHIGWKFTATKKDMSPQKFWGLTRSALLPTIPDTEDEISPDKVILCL
# Target: T1, CRBN, Q96SW2
# Assay: log2 fold change of degron read counts, EGFP-low vs EGFP+ sorted cells (limma voom), compound-induced degradation; higher = more compound-induced degradation of the degron-EGFP fusion; degrons are variants of IKZF1/3 zinc finger 2; compound dose not given here
# Conditions: Jurkat, 18 h
# [1] = compound: compound 19 (5-tert-butyl-thalidomide)
# [2] = compound: compound 22 (5-morpholino-thalidomide)
# [3] = compound: compound 33 (diphenyl IMiD analogue)
# 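Note: pooled lentiviral library of zinc finger degron-EGFP fusions in mCherry-positive Jurkat cells, FACS-sorted after compound exposure, with degron abundance counted by next-generation sequencing.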
Sequence,log2 fold change of degron read counts [1],log2 fold change of degron read counts [2],log2 fold change of degron read counts [3],log2 fold change of degron read counts (compound: thalidomide)
"FCCDQCGAQFTQKGNLLRHIKL [46F_47C_49D_50Q_52G_53A_54Q_55F_67L_, Q9UKT9]",-1.9,-1.68,-1.17,-2.37
"FWCNQCGRSFTQKGNLLRHIKL [46F_47W_49N_50Q_52G_53R_54S_55F_67L_, Q9UKT9]",-1.96,-2.11,-1.99,-2.07
"LVCEICGFDCTQKGNLLRHIKL [46L_47V_49E_50I_52G_53F_54D_55C_67L_, Q9UKT9]",-3.07,-2.83,-2.91,-1.81
"FDCNQCGAFFTQKGNLLRHIKL [46F_47D_49N_50Q_52G_53A_54F_55F_67L_, Q9UKT9]",-1.58,-1.99,-2.03,-1.65
"FRCDVCGALFTQKGNLLRHIKL [46F_47R_49D_50V_52G_53A_54L_55F_67L_, Q9UKT9]",-2.19,-2.03,0.228,-1.08
"LNCPICGFDCTQKGNLLRHIKL [46L_47N_49P_50I_52G_53F_54D_55C_67L_, Q9UKT9]",-1.95,-1.67,-1.11,-0.883
"FRCEQCGASFTQKGNLLRHIKL [46F_47R_49E_50Q_52G_53A_54S_55F_67L_, Q9UKT9]",-1.07,-1.32,0.513,-0.516
"LKCEICGFRCTQKGNLLRHIKL [46L_47K_49E_50I_52G_53F_54R_55C_67L_, Q9UKT9]",-1.07,-2.46,-2.5,-0.336
"LQCEICGFRCTQKGNLLRHIKL [46L_47Q_49E_50I_52G_53F_54R_55C_67L_, Q9UKT9]",1.29,1.55,1.26,3.58
"LYCEICGFMCTQKGNLLRHIKL [46L_47Y_49E_50I_52G_53F_54M_55C_67L_, Q9UKT9]",3.38,3.27,2.53,1.05
"LCCEICGFMCTQKGNLLRHIKL [46L_47C_49E_50I_52G_53F_54M_55C_67L_, Q9UKT9]",1.12,1.14,1.45,1.31
"LICEICGFRCTQKGNLLRHIKL [46L_47I_49E_50I_52G_53F_54R_55C_67L_, Q9UKT9]",1.24,2.26,1.57,3.01
"LACEICGFICTQKGNLLRHIKL [46L_47A_49E_50I_52G_53F_54I_55C_67L_, Q9UKT9]",1.83,0.461,-0.53,-0.408
"LYCEICGFICTQKGNLLRHIKL [46L_47Y_49E_50I_52G_53F_54I_55C_67L_, Q9UKT9]",2.99,3.26,2.2,0.746
"LCCEICGFICTQKGNLLRHIKL [46L_47C_49E_50I_52G_53F_54I_55C_67L_, Q9UKT9]",0.819,0.557,1.54,1.05
"LECEICGFRCTQKGNLLRHIKL [46L_47E_49E_50I_52G_53F_54R_55C_67L_, Q9UKT9]",0.728,-0.831,2.02,3.15
"LLCEICGFRCTQKGNLLRHIKL [46L_47L_49E_50I_52G_53F_54R_55C_67L_, Q9UKT9]",0.785,-1.31,0.385,2.48
"LACEICGFMCTQKGNLLRHIKL [46L_47A_49E_50I_52G_53F_54M_55C_67L_, Q9UKT9]",2.65,1.33,0.0952,0.132
"LFCEICGFRCTQKGNLLRHIKL [46L_47F_49E_50I_52G_53F_54R_55C_67L_, Q9UKT9]",3.71,3.64,1.36,2.31
"FICDICGATFTQKGNLLRHIKL [46F_47I_49D_50I_52G_53A_54T_55F_67L_, Q9UKT9]",-1.39,0.332,0.735,-0.113
"FKCEQCGAPFTQKGNLLRHIKL [46F_47K_49E_50Q_52G_53A_54P_55F_67L_, Q9UKT9]",-1.28,-2.18,-2.55,-1.19
"FVCNICGACFTQKGNLLRHIKL [46F_47V_49N_50I_52G_53A_54C_55F_67L_, Q9UKT9]",-1.18,0.539,1.63,1.37
"FFCNQCGRTFTQKGNLLRHIKL [46F_47F_49N_50Q_52G_53R_54T_55F_67L_, Q9UKT9]",-2.31,-2.17,-2.54,-2.59
"FCCSVCGHKFTQKGNLLRHIKL [46F_47C_49S_50V_52G_53H_54K_55F_67L_, Q9UKT9]",-2,-2.26,-2.77,-2.04
"FWCEICGHIFTQKGNLLRHIKL [46F_47W_49E_50I_52G_53H_54I_55F_67L_, Q9UKT9]",-0.453,-0.795,-0.246,-0.951
"FICEICGRIFTQKGNLLRHIKL [46F_47I_49E_50I_52G_53R_54I_55F_67L_, Q9UKT9]",-1.03,-1.63,0.139,-0.162
"FLCEICGRAFTQKGNLLRHIKL [46F_47L_49E_50I_52G_53R_54A_55F_67L_, Q9UKT9]",-1.9,-2.56,-1.36,-1.22
"LRCEICGFICTQKGNLLRHIKL [46L_47R_49E_50I_52G_53F_54I_55C_67L_, Q9UKT9]",-0.547,-1.4,0.271,0.795
